An excerpt weighted towards active compounds, which were near 6.9% of everything screened.
L3MBTL1 inh: qHTS Assay for the Inhibitors of L3MBTL1; Lethal(3)malignant brain tumor-like protein 1 (Homo sapiens), Q9Y468; AlphaScreen L3MBTL1–H3K9me1 peptide binding; Potency, µM (highest dose often 57.1 µM), inactives show at the top dose activity, negative = inhibition, hits mostly inhibitors; hit rate 0.66% among 230,000; AID 485360, 2010; also: % is scaled to controls: 0 for no effect and ±100 for the full control effect; nearly all actives have a fitted effect of over 60% in size
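Read-out is AlphaScreen signal from streptavidin donor and nickel chelate acceptor beads (10 ug/mL final each) bridging L3MBTL1 (50 nM) and biotinylated K9-monomethylated H3(1-15) peptide (75 nM), after 30 min compound exposure at room temperature.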
HP1b binding inh: HTS for Inhibitors of HP1-beta Chromodomain Interactions with Methylated Histone Tails; AlphaScreen HP1-beta / biotin-H3K9me3 peptide binding; Potency, µM (top dose mostly 114 µM), for inactives: at the top dose activity change, negative = inhibition, usual class: inhibitors; hit rate 0.56% among 390,000; also: nearly all actives have a fitted effect of over 70% in size
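Compound inhibition of the preformed complex between 50 nM HP1-beta and 50 nM biotinylated H3K9me3 peptide was read by AlphaScreen. Buffer was PBS pH 7.4 with 0.01% Tween-20. Incubations ran 30 min at room temperature, with 10 ug/mL donor/acceptor beads.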
PLK1 PBD block: qHTS for Inhibitors of PLK1-PDB (polo-like kinase 1 - polo-box domain): Primary Screen. Serine/threonine-protein kinase PLK1 (Homo sapiens), P53350. Plk1 PBD binding of FITC phosphopeptide, fluorescence polarization. Potency, µM, without a hit: max response, negative = inhibition, most hits filed as inhibitors. hit rate 2.8% among 360,000. AID 720504, 2013; also: series mostly up to about 57 µM; % is scaled to controls: 0 for no effect and ±100 for the full control effect; nearly all actives have a fitted effect of over 65% in size
VDR inh: Inhibitors of the vitamin D receptor (VDR): qHTS | VDR-SRC2-3 peptide fluorescence polarization, 2 h | hit rate 0.93% among 400,000 | Vitamin D3 receptor (Homo sapiens), P11473 | Potency, µM, for the others: max response, negative = inhibition, most hits filed as inhibitors; also: % is scaled to controls: 0 for no effect and ±100 for the full control effect
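VDR–SRC2-3 interaction, FP format. Cmpds 23 nl via pintool, brief spin, 2 h ambient incubation.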
BAZ2B block: qHTS Assay for Inhibitors of BAZ2B; Bromodomain adjacent to zinc finger domain protein 2B (Homo sapiens), Q9UIF8; AlphaScreen BAZ2B-H3K14Ac peptide displacement; Potency, µM (titrated, usually from 114 µM), inactives show top-dose activity change, negative = inhibition, hits mostly inhibitors; hit rate 4.4% among 360,000; also: % is scaled to controls: 0 for no effect and ±100 for the full control effect; nearly all actives have a fitted effect of over 60% in size
Target sequence (Q9UIF8 whole entry, looked up, the tested form may be a part): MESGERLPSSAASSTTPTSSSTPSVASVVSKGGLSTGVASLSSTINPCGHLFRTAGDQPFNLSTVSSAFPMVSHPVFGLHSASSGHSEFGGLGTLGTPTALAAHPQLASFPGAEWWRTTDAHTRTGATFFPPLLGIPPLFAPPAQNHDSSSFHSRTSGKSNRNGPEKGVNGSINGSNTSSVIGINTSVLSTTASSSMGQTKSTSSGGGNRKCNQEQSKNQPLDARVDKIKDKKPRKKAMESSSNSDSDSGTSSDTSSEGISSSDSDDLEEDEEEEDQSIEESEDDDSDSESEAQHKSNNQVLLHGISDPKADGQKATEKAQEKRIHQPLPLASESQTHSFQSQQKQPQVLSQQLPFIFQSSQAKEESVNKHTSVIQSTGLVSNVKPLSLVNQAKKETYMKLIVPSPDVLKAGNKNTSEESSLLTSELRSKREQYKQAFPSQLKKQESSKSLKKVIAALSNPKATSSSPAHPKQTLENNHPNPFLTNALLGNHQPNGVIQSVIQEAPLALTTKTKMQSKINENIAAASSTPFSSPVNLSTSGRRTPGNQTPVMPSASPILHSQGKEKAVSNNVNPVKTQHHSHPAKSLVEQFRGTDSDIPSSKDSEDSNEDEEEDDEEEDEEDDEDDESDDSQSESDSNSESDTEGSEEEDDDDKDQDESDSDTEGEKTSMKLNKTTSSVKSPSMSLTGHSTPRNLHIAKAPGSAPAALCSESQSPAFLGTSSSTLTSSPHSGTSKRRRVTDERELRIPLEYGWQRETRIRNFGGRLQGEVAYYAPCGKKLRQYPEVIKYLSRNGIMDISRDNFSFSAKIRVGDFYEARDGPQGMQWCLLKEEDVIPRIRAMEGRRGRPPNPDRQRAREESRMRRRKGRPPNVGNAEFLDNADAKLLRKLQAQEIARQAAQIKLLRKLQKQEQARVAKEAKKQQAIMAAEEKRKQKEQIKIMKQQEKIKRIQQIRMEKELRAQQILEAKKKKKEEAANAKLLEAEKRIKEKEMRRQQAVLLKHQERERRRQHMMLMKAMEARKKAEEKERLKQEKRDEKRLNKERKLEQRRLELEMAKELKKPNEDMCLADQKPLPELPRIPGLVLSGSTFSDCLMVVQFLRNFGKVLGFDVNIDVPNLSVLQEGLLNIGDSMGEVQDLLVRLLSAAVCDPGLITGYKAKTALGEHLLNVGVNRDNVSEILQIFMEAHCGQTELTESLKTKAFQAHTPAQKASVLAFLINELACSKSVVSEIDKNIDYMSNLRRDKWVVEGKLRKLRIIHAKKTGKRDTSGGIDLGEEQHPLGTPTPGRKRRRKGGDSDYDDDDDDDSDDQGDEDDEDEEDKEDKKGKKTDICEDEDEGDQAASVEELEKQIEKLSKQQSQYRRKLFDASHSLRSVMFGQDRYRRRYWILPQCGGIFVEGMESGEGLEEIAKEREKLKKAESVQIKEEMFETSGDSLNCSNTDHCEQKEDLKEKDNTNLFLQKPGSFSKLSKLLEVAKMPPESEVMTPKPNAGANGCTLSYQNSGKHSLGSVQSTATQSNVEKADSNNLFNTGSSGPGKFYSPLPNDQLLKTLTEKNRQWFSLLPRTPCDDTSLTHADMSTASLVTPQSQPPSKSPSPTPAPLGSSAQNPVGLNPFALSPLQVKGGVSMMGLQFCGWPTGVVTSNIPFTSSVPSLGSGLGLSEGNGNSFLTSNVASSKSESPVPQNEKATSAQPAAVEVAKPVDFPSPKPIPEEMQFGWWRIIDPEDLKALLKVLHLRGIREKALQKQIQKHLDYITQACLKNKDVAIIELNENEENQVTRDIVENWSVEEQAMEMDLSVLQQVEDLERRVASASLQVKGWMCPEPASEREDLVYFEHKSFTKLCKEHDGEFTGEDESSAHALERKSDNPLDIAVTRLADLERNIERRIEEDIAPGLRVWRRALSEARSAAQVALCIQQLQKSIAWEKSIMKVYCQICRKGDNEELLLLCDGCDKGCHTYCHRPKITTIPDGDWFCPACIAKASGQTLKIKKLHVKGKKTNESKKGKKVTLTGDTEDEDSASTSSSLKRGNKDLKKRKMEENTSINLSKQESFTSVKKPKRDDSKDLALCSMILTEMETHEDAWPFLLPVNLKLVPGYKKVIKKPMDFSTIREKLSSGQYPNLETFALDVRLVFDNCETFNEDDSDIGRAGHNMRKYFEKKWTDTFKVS
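In this displacement format the biotinylated H3(5-23) peptide acetylated at Lys14 serves as ligand at 50 nM, with BAZ2B at 50 nM in PBS pH 7.4 containing 0.01% Tween-20. Donor and acceptor beads are 10 ug/mL final.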
JMJD2A Tudor: qHTS Assay for Inhibitors of JMJD2A-Tudor Domain. Lysine-specific demethylase 4A (Homo sapiens), O75164. AID 504339, 2011. Potency, µM (top dose mostly 114 µM), inactives show at the top dose activity change, negative = inhibition, actives largely listed as inhibitors. hit rate 4.4% among 390,000. AlphaScreen JMJD2A-Tudor / H3K4me3 peptide binding; also: % is scaled to controls: 0 for no effect and ±100 for the full control effect; nearly all actives have a fitted effect of over 50% in size
* = called active by the depositor; ? = inconclusive; . = no result given; [ ] = dose if it differs, or a comment. Calls follow the shape of the dose curve; as a rule, active = well fitted curve in the direction sought with a large enough effect; inconclusive = small, poorly fitted or top-dose-only effect, or another doubt; inactive = no such curve, though single readings can be large; an effect the other way counts as inactive or inconclusive. Potency is read from the fitted curve at half-maximal effect.

SMILES | L3MBTL1 inh | HP1b binding inh | PLK1 PBD block | VDR inh | BAZ2B block | JMJD2A Tudor
O=C1c2ccccc2NC(c2cccc(O)c2)N1Cc1ccco1 (stereo not drawn) | -7% | -1%[57 µM] | -7% | -19% | -18% | -14%[57.1 µM]
COc1ccc(-c2ccc3oc(-c4ccsc4)cc3c2)cc1 | . | 42% | 2% | -14% | . | 1%
COc1ccc(-c2nnc(SCC(=O)N(C)C3CCCCC3)o2)cc1OC | . | 43% | . | 21% | -1% | -8%
Cc1nc2ccc(S(=O)(=O)N(CC(=O)Nc3cccc(C)c3C)Cc3ccccc3)cc2s1 | . | 22% | . | -10% | -16% | -4%
Cn1cccc1-c1cc(C(=O)N/N=C/C=C/c2ccccc2)[nH]n1 | ? | ? | -29% | 22% | -32% | ?
COC(=O)/C=C1/C(=O)N/C(=N\c2nc(C)cc(C)n2)N1c1ccc(OC)cc1 | 4% | 29% | -4% | -1% | ? | 25µM*
CC1CCc2c(sc(NC(=S)NC(=O)c3ccccc3)c2C#N)C1 (stereo not drawn) | . | 10% | 24µM* | -6% | -44% | -2%
C#CCOCCOCCOCCNc1nc(N2CCN(C(=O)C([C@@H](C)O)n3cc([C@@H](N)CCCCN)nn3)CC2)nc(N2CCN(C(=O)[C@H](CC(N)=O)n3cc(C(N)[C@@H](C)CC)nn3)CC2)n1 (stereo partly drawn) | -2% | 32% | 5% | -3% | . | ?
COc1ccc(N2CCN(C3CCCN(S(=O)(=O)c4ccc(C)cc4C)C3)CC2)cc1 (stereo not drawn) | . | ? | 0% | 1% | 25µM* | 32µM*
COc1ccc(CN2CCn3ncc(C(=O)Nc4ccccc4)c3C2=O)cc1 | 3% | 22% | -3% | 7% | -32% | -2%
COC(=O)c1ccccc1NC=C1C(=O)OC2(CCCCC2)OC1=O | -2% | 1% | 4.2µM* | 18% | 6% | -5%[11.4 µM]
O=C1CC(=O)Nc2cc(S(=O)(=O)N3CCN(c4ccc([N+](=O)[O-])cc4)CC3)ccc2N1 | . | 44% | 2% | -7% | 50µM* | 29%
COc1ccccc1-c1cc(=O)c2cccc(OC)c2o1 | . | . | . | 7% | . | .
Nc1nc(SCC(=O)c2ccc(Oc3ccccc3)cc2)n[nH]1 | -4% | ? | -27% | -28% | -1% | 35µM*
CCOc1cc(/C=C(\CC(=O)O)c2nc3ccccc3s2)ccc1OC | 2% | 27% | -2% | -4% | -1% | 13%
COc1ccc(CN2CCN(Cc3ccc(C(F)(F)F)cc3)CC2)c(OC)c1 | . | ? | 0% | -2% | 25µM* | 5.6µM*
COc1ccc(CCNC(=O)CSc2ccccc2)cc1OC | -4% | 12% | -1% | -6% | -14% | -10%
CCCCNC(=O)C(CC)Sc1nnc(-c2cccc(F)c2)c(-c2cccc(F)c2)n1 (stereo not drawn) | . | 9% | . | 8% | -21% | -10%
COc1cc(/C=C(/C(=O)c2cccs2)c2nc3ccccc3[nH]2)cc(OC)c1O | . | ? | -8% | 50µM* | -38% | ?
CCCSc1cc(NCCOC(C)=O)c([N+](=O)[O-])c2nonc12 | 3% | 12%[57 µM] | ? | ? | -20% | -18%
CCc1cccc(CC)c1NC(=O)CN1CCc2cc(OC)c(OC)cc2C1 | . | . | . | . | 50µM* | .
COc1cc(CNCc2cccs2)ccc1OCc1ccccc1 | 2% | 29% | -3% | -17% | 7% | -6%
Oc1ccc(-c2nc(-c3ccc(O)c(O)c3)cs2)cc1 | -28% | ? | -4% | -5% | ? | 50µM*
COc1cccc(C(=O)Nc2cccc(-c3nc4ncccn4c3C)c2)c1 | . | 16%[57 µM] | . | 3% | -37% | -6%
c1ccc(-c2nc(NCCCn3ccnc3)c3oc4ccccc4c3n2)cc1 | -9% | -20% | -9% | 21% | 45µM* | ?
SMILES | L3MBTL1 inh | HP1b binding inh | PLK1 PBD block | VDR inh | BAZ2B block | JMJD2A Tudor
CCOc1ncccc1C(=O)OCC(=O)c1cc(C)n(Cc2ccco2)c1C | -16% | -3% | -3% | 13% | 50µM* | ?
Oc1ccc(/C=N/Nc2ncc(Br)cn2)c(O)c1 | ? | 15% | -4% | 7% | 14µM* | ?
COc1ccc(CCNC(=O)CSCc2ccc([N+](=O)[O-])cc2)cc1OC | 3% | ? | 9.5µM* | ? | -6% | 20µM*
Cc1ccc(O)c(C(=O)C=Cc2ccccc2)c1 | . | ? | -9% | ? | . | 40µM*
O=C(CSc1nnc(-c2ccccn2)o1)Nc1ccccc1C(F)(F)F | . | 5% | -28% | 8% | 50µM* | -18%
CC(=O)Nc1sc2c(c1C#N)CCC(C)C2 (stereo not drawn) | -7% | 10% | -16% | -7% | -27% | -25%
CCC(=O)NC(=S)NNC(=O)c1ccc(O)cc1 | 5% | 57% | -6% | -17% | 0% | 20µM*
Brc1ccc(C2Nc3cccc4cccc(c34)N2)s1 | -1% | ? | ? | -26% | ? | -32%
COc1cccc(OCCCCN2CCCCC2)c1 | -14% | -3% | -8% | -1% | ? | 8.9µM*
S=C(c1ccc(Cl)cc1)N1CCN(Cc2ccccc2)CC1 | -22% | -3% | -16% | 16% | ? | -28%
